# Assay results: PubChem BioAssay AID463173 (ICCB-Longwood Screening Facility, Harvard Medical School, 2010)
# The whole screen tested about 52,000 compounds, of which about 4,300 (8.3%) were called active. Many of the other results were omitted from the sample, so actives are more common in it than they were. Values without a mark were called inactive. Rule as the data show it: active = survival mostly below about 52% (no sharp cut-off); inactive = mostly above about 56%.
# Test system: DeltatarO mutant
# Assay: S. aureus survival, RN4220 and DeltatarO strains – OD600, teichoic acid synthesis inhibitors, primary screen (AID 463173)
# Conditions: S. aureus RN4220 wild type/DeltatarO growth, OD600, 18 h, hits give low values, screened at 18.75 µg/mL (by protocol)
row,SMILES,survival
1,COc1cccc(CNC(=O)c2cc3c(s2)-c2ccccc2OC3)c1,42% (active)
2,COc1ccc(CC(=O)N2CC(=O)Nc3ccc(F)cc3C2c2ccccc2)cc1 (configuration not stated),79%
3,COc1ccc(CNC(=O)Cn2c(=O)c3cccn3c3ccccc32)cc1,47%
4,Cc1cc(C)c2oc(C(=O)Nc3ccc(S(=O)(=O)N4CCCCC4)cc3)cc(=O)c2c1,45% (active)
5,O=c1c2sccc2n(Cc2cc(=O)n3ccccc3n2)c(=O)n1-c1cccc(C(F)(F)F)c1,52%
6,CC(C)C(=O)Nc1cccc(C(=O)Nc2nncs2)c1,87%
7,Cc1ccc(NC(=O)C2CCCN(S(=O)(=O)c3cccc4cccnc34)C2)c(C)c1 (configuration not stated),78%
8,Cn1ccc2c(OCC(=O)Nc3ccc(OC(F)(F)F)cc3)cccc2c1=O,95%
9,CC(C)c1ccc(NC(=O)Cn2cc(S(=O)(=O)Cc3cccc(Cl)c3)c3ccccc32)cc1,76%
10,COC(=O)c1ccccc1NC(=O)CN1C(=O)COc2ccccc21,69%
11,Cc1ccc(Cn2c(CNC(=O)CCc3ccccc3)nc3cccnc32)cc1,97%
12,Cc1ccccc1OCc1ccc(-c2nc(C#N)c(NCCCN(C)C)o2)o1,59%
13,Cc1cccc(N2CCN(C(=O)Nc3cn(CC(C)C)c(=O)c4ccccc34)CC2)c1C,69%
14,COc1cccc(CNC(=O)Cc2c(C(=O)O)c(C)cn2C)c1,8% (active)
15,O=C(CSc1oc(-c2ccco2)nc1S(=O)(=O)c1ccc(Br)cc1)c1ccccc1,47% (active)
16,CCCCc1nn2c(=O)cc(COC(=O)c3ccc(NC(=O)C4CCCCC4)cc3)nc2s1,91%
17,O=C(NCc1ccc(F)cc1)c1cc2c(s1)-c1ccccc1SC2,45% (active)
18,Cc1cc(NCCN(C)C)n2nc(C)c(-c3ccccc3)c2n1,93%
19,CCc1ccc(NC(=O)CSc2ccc3nnc(CCNS(=O)(=O)c4ccc(OC)cc4)n3n2)cc1,81%
20,CCCS(=O)(=O)N1CC(=O)N(c2ccc(C)cc2C)C(C)(C(=O)NC2CCCCCC2)C1 (configuration not stated),67%
21,Cc1ccc(OCCCC(=O)Nc2sc3c(c2C(N)=O)CCCC3)cc1,53%
22,CCOC(=O)c1cc2occc2n1C(C)C(=O)OCC (configuration not stated),80%
23,COc1ccc(NC(=O)C(Cc2ccccc2)n2cccc2)cc1OC (configuration not stated),79%
24,COC(=O)c1c(NC(=O)C2c3ccccc3Oc3ccccc32)sc2c1CCC(C(C)(C)C)C2 (configuration not stated),78%

row,SMILES,survival
1,Cc1cccc(-c2nc(C)c(CCNC(=O)C(=O)Nc3ccccc3C#N)s2)c1,85%
2,COc1cc(C2CC(=O)N(Cc3ccc(F)cc3)c3ccccc3S2)cc(OC)c1OC (configuration not stated),75%
3,CCOc1cc(C2C(C(=O)OC)=C(C)NC3=C2C(=O)c2ccccc23)ccc1O (configuration not stated),31% (active)
4,Cc1c(Cl)ccc2sc(N3CCN(C(=O)c4ccco4)CC3)nc12,69%
5,COc1cc(N2C(=O)CSC23C(=O)N(C)c2ccccc23)cc(OC)c1OC (configuration not stated),66%
6,CSc1nn(Cc2ccc(F)cc2)c(N(C(C)=O)C(C)=O)c1S(=O)(=O)c1ccccc1,74%
7,Cc1ccc[n+](CC(=O)c2cccs2)c1,106%
8,Cn1cnnc1SCC(=O)O,85%
9,COc1ccc(N(CC(=O)N2CCc3ccccc3C2)S(=O)(=O)c2ccccc2)cc1,58%
10,COc1cccc(/C=C/c2nc(C#N)c(NCCc3ccccc3)o2)c1,90%
11,COc1ccc(-c2noc(CNC(=O)c3ccccc3Br)n2)cc1,51%
12,CCc1ccccc1NC(=O)CSc1nccn1C,89%
13,COc1ccc(CCNC(=O)c2cc(-c3ccc(C)c(C)c3)nc3ccccc23)cc1OC,120%
14,O=C(NCc1cccc(F)c1)c1ccc(-n2cnc3cccnc32)cc1,97%
15,Cc1ccc(Cl)cc1N1CCN(C(=O)c2c(C)oc3ncnc(N4CCOCC4)c23)CC1,89%
16,COc1ccc(NC(=O)Cn2cnc3sc(C)c(S(=O)(=O)N4CCN(C)CC4)c3c2=O)cc1OC,167%
17,CN(C)c1ccc(NC(=O)Cn2c(SCc3ccc(F)cc3)nc3ccncc32)cc1,72%
18,Cc1ccc(CNC(=O)NCc2noc3ccc(C)cc23)cc1,47%
19,O=c1[nH]c2ccc(N=Cc3ccc(F)cc3)cc2[nH]1,73%
20,CCCCOc1ccc(C2C(=O)N(C3CCCCC3)CC(=O)N2C2CCCCC2)cc1 (configuration not stated),94%
21,CCOC(=O)c1ccc(N2C(=O)c3n[nH]c(-c4ccco4)c3C2c2ccc(OCC)cc2)cc1 (configuration not stated),91%
22,COc1cc(C(CC(=O)NCCC(C)C)N2Cc3ccccc3C2=O)cc(OC)c1OC (configuration not stated),94%
23,CCOc1ccccc1NC(=O)CN1C=NS(=O)(=O)c2ccccc21,72%
